Experimental data taken from the supplement of paper PMC6555819.

Key:
Assay in all cases: PBM binding z-score (relative to random genomic background probes); higher = stronger binding; sequences stand for … in GC…GCGATTGACAGCGTAGAATGAAGG
[1] = test system: PPARg:RXRa DBDmut IVT, anti-RXR (DBD mutation: RXRa K156A/R161A, NR concentration 270 nM, RXRa partner concentration 90 nM)
In short: (§1)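 Custom Agilent 4×180K protein-binding microarrays carried double-stranded probes. Their 34-nt variable regions held direct-repeat seeds, single-nucleotide variants, half-site ablations and random human genomic background sequences. Arrays were incubated 1 h with ligand-free nuclear receptor dimers in PBS pH 7.4, 2% milk, 0.02% Triton X-100, 1 mM DTT, 0.2 mg/mL BSA and 0.4 mg/ml salmon testes DNA. Antibodies against each partner (one per run) detected binding, and scanned fluorescence was regression-normalized. Binding z-scores use random background probes as reference.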

[2] = test system: PPARg:RXRa IVT, anti-PPARg (NR concentration 270 nM, RXRa partner concentration 90 nM)
In short: as §1

[3] = test system: PPARg DBDmut:RXRa IVT, anti-PPARg (DBD mutation: PPARg1 K132A/R137A, NR concentration 270 nM, RXRa partner concentration 90 nM)
In short: as §1

[4] = test system: PPARg DBDmut IVT, anti-PPARg (DBD mutation: PPARg1 K132A/R137A, NR concentration 270 nM)
In short: as §1

[5] = test system: PPARg homodimer (NR concentration 180 nM)
In short: as §1

[6] = test system: PXR:RXRa (NR concentration 270 nM, RXRa partner concentration 90 nM)
In short: as §1

[7] = test system: PXR homodimer (NR concentration 270 nM)
In short: as §1

[8] = test system: RARa:RXR (NR concentration 270 nM, RXRa partner concentration 90 nM)
In short: as §1

[9] = test system: RARa homodimer (NR concentration 270 nM)
In short: as §1

[10] = test system: RARb:RXRa (NR concentration 270 nM, RXRa partner concentration 90 nM)
In short: as §1

| Sequence | PBM binding z-score [1] | PBM binding z-score [2] | PBM binding z-score [3] | PBM binding z-score [4] | PBM binding z-score [5] | PBM binding z-score [6] | PBM binding z-score [7] | PBM binding z-score [8] | PBM binding z-score [9] | PBM binding z-score [10] |
| --- | --- | --- | --- | --- | --- | --- | --- | --- | --- | --- |
| CGTCCAAGGTCAGCAGTTCAGTGAAAGCGACGTG | 2.51 | 2.84 | 0.0799 | 0.847 | 1.67 | 3.52 | 1.29 | 3.96 | 0.38 | 5.29 |
| TCATATAGGTAATACAGGTGACAGTCGGCATCTA | 4.18 | 3.85 | 1.35 | 1.53 | 1.04 | 0.765 | 0.723 | 1 | 1.35 | 0.683 |
| GATACAGGGACAAGGCCAGAGTACGCGTATTGAT | 0.111 | 0.0816 | -0.754 | -0.819 | 0.187 | -0.396 | 0.236 | -0.445 | -0.566 | 0.943 |
| TCATATAGGAAAAGGTGAAAGTCGAACGATATGA | 1.88 | 1.52 | 1.28 | 0.696 | 0.985 | 0.902 | -0.139 | 1.54 | 0.581 | 1.93 |
| TCTCGCAGGACACGAAAGGTCAGAGCTCGACATC | 1.62 | 1.4 | 0.807 | 0.509 | 2.57 | 3.87 | 0.38 | 4.53 | 1.07 | 3.95 |
| GCTTACGGGTCAAAGGTTCTAGCATGAATAGAAT | 5.13 | 5.05 | 0.842 | 0.712 | 1.45 | 4 | 0.0267 | 5.93 | 0.382 | 3.82 |
| GGAACGAGGGCAAGCTGATAGCAGAGTTTGATGG | 3.83 | 2.53 | -0.705 | -0.924 | -0.391 | 0.149 | 0.429 | -0.0859 | -0.744 | 2.46 |
| CCGACTGGGGCAAAGGTGACCATACTCAGTACGA | 5.54 | 5.24 | 0.207 | -0.959 | 1.34 | 0.701 | -0.655 | 1.65 | -0.317 | 1.62 |
| CGAACTAGGTCAAGAGGTCAAAGTCCGCTTCCCG | 8.26 | 8.1 | 0.974 | -0.335 | 5.23 | 6.23 | 3.31 | 7.7 | 2.18 | 5.48 |
| GCTGCTAGGTCAGGTTCGTCAGCTAACGGGTACG | 3.23 | 2.23 | -0.735 | -0.897 | 0.459 | 0.538 | -0.243 | 0.887 | -0.894 | 3.17 |
| ATCTCCAGGTAACAAGTTCAGTGAAAGAGAGGAC | 0.841 | 1.17 | 1.63 | 1.37 | 1.7 | 1.73 | 2.04 | 1.05 | 1.49 | 1.76 |
| GCGACTGGGGCATCAGCAGGTAACCATAACTTAA | 3.85 | 3.1 | -0.465 | -0.924 | 0.206 | -0.194 | -0.176 | 0.582 | -0.479 | 0.352 |
